# Compound activity from PubChem BioAssay.
# Most compounds without a hit are left out; they make up all but 3.4% or so of the library.
# FBW7 activator – FBW7 E3 ligase activators, primary screen, biochemical, AlphaScreen, human. AlphaScreen FBW7–phospho-cyclin E peptide binding, activator screen. normalized activity (activation), % at 26.1 µM. hit rate 0.13% among 650,000. AID 1259310, 2017; in the data active means normalized activity above about 1.9%;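 further: purified mutant Fbw7 with reduced substrate affinity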
# GPR151 activ – activators of human GPR151, primary screen, cell-based, PathHunter beta-arrestin, luminescence; G-protein coupled receptor 151 (Homo sapiens), Q8TDV0; PathHunter beta-arrestin GPR151 cells; activation, % at 11.2 µM; hit rate 1% among 650,000; in the data active means activation above about 4.9%
# MITF primary – MITF inhibitors, primary screen, biochemical, AlphaScreen, human; Microphthalmia-associated transcription factor (Homo sapiens), O75030; AlphaScreen MITF homodimerization, bead proximity signal; inhibition, % at 2.6 µM; hit rate 0.91% among 650,000; AID 1259374, 2018; in the data active means inhibition above about 50%
# Target sequence (O75030 whole entry, looked up): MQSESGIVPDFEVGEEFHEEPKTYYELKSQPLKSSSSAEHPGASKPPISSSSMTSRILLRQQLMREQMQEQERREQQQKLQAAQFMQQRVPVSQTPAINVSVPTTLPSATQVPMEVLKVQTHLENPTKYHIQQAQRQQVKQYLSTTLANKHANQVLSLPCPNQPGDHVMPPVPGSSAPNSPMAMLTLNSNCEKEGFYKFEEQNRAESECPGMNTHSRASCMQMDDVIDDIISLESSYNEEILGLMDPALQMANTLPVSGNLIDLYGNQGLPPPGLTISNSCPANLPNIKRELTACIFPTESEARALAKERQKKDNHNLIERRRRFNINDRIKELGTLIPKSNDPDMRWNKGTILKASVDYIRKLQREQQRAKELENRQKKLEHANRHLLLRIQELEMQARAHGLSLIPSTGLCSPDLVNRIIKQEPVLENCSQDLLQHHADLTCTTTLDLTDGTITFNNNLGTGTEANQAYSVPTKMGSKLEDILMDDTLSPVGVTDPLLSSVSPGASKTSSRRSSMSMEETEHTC
# TEAD-YAP inh – TEAD-YAP interaction inhibition, primary screen, TEAD-YAP interaction inhibitor project, luminescence, HEK-TIYL cells; TEAD-Gal4/YAP UAS-luciferase luminescence; inhibition, % at 9.12 µM; hit rate 1.4% among 640,000; in the data active means inhibition above about 32%
# Hits are given with their value; . = inactive.
SMILES,FBW7 activator,GPR151 activ,MITF primary,TEAD-YAP inh
COc1cccc(C2=CC(c3cc(OC)c(OC)c(OC)c3)n3ncnc3N2)c1 (configuration not stated),.,.,.,68
Cc1cc(C)c(OCCOCCNC(C)C)c(C)c1,.,.,.,.
CCOC(=O)c1cc2c(=O)n3ccccc3nc2n(CCOC)c1=NC(=O)c1ccco1,.,.,.,.
O=C(Nc1c[nH]c(=O)[nH]c1=O)c1cccc(N2C(=O)c3ccc(Oc4cccc([N+](=O)[O-])c4)cc3C2=O)c1,.,.,.,.
COc1cc(NC(=O)c2cccc(-n3cc(N(C)c4nnnn4-c4ccccc4)cn3)c2)ccc1N1CCOCC1,.,.,.,38.4
N#CC1=C(N)N(c2ccc(Br)cc2F)C2=C(C(=O)CCC2)C1c1ccc(Br)cc1 (configuration not stated),.,.,.,.
CCOc1ccc(CNC(=O)Cc2cn(C)c3ccccc23)cc1,.,.,.,.
CCOc1ccc(C2=C(Cl)C=C(c3ccc(F)cc3)c3ccccc3O2)cc1,.,.,.,.
CCC1=NN2C(=N)/C(=C/c3cc(Br)c(OCCOc4ccc(C)cc4)c(OC)c3)C(=O)N=C2S1,.,.,61,.
Nc1ccc(-c2ccc(-c3ccc(N)cc3)cc2)cc1,43,.,.,74
COc1ccc(CN2CCN(Cc3ccc(C)o3)CC2CCO)c(C)c1C (configuration not stated),.,.,.,.
CCOc1ccc(NC(=O)c2cc(OC)c(OC)c(OC)c2)cc1,.,.,.,55
COC(=O)c1sc(NC(=O)c2ccccc2Cl)c(C#N)c1C,.,.,.,.
CC(=O)Nc1nc2ccccc2n1Cc1ccccc1Cl,.,.,.,33
O=C(N/N=C\c1ccc(I)o1)C1COc2cc3ccccc3cc2O1 (configuration not stated),.,.,.,.
O=C(NCCCc1cccnc1)c1ccc(-n2cc(NC(=O)C3CCOC3)cn2)cc1 (configuration not stated),.,.,.,31.9
CCOc1ccccc1CN1CCC(N2CCN(c3ccccc3)CC2)CC1,.,.,.,.
CN(C)c1nc(Cl)c(CN2CCN(C3CCCC3)C(CCO)C2)s1 (configuration not stated),.,.,.,.
COc1ccc(OCC(=O)Nc2ccc(-c3nc4cc(C(C)C)ccc4o3)cc2)cc1,.,.,.,47.9
Cc1ccc(NC(=O)c2n[nH]c3ccccc23)cc1,.,.,.,45
CC1=C(C(=O)Nc2ccccc2C)C(c2ccco2)C(C#N)=C(SCC(=O)Nc2ccc(C)cc2)N1 (configuration not stated),.,.,.,.
CCOCCC(=O)Nc1ccc2c(c1)OCCO2,.,.,.,39
CCN(CC)c1ccc2c(c1)OC(N)=C(C#N)C2c1cccnc1 (configuration not stated),.,.,.,54
CN(Cc1ccccc1)C(=O)Cn1cnc2scc(-c3ccccc3)c2c1=O,.,.,.,32
O=C(C1CCN(Cc2nc3ccccc3[nH]2)CC1)N1CCN(C2CCCCC2)CC1,.,.,.,.
SMILES,FBW7 activator,GPR151 activ,MITF primary,TEAD-YAP inh
CN1CCN(C(=O)c2ccc(-c3nc(NC4CC4)c4ncn(-c5ccsc5)c4n3)cc2)CC1,.,.,.,49
CN(C)C=Nc1ncc2c3ccccc3n(CCN(C)C)c2c1C#N,.,.,.,.
Cc1c(C(=O)Nc2ccccc2F)sc2ncnc(N3CCN(c4ccccc4)CC3)c12,1.9,.,.,.
CCCN1C(=O)C(O)(CC(=O)c2ccc([N+](=O)[O-])cc2)c2cc(Br)ccc21 (configuration not stated),.,.,.,50
CN(C)CCOc1cc(-c2cn[nH]c2)ccc1NC(=O)C1COc2ccc(F)cc2C1 (configuration not stated),.,.,.,.
CC(C)(C)C1CCc2c(sc(NC(=O)c3ccccc3)c2C(=O)O)C1 (configuration not stated),.,.,.,91
C=CCNc1ncnc2c1nnn2Cc1ccccc1,.,.,.,.
Cc1cc(C(=O)N2CCCC(C(=O)Nc3cccc(-c4ccc(F)cc4)c3)C2)n(C)n1 (configuration not stated),.,.,.,45.3
CCOc1ccc2nc(-c3ccc(N)cc3)sc2c1,.,.,.,35
CCOc1ccc(-n2c(SCC#N)nc3c(sc(=S)n3-c3ccc(CC)cc3)c2=O)cc1,.,.,.,.
CC1(Cc2ccc(Cl)s2)C(=O)Nc2ccc(-c3cccnc3)cc21 (configuration not stated),.,.,.,33
CCC(=O)Nc1sc(C(=O)NC2CCCCC2)c(C)c1C(=O)OC,.,.,.,37
CN(C)CCNC(=O)c1ccc2c(c1)CC(c1nc3ccc(-c4ccnc(N)n4)cc3[nH]1)CO2 (configuration not stated),.,.,.,.
COc1ccc(-c2nsc3c(N4CCCC4)ncnc23)cc1,.,.,.,65
CCCCNS(=O)(=O)c1ccc2nc(SCC(C)=O)[nH]c2c1,.,.,.,34
O=Cc1ccc(OCc2cccc(C(=O)O)c2)c(Cl)c1,.,.,.,87.8
O=C(NNC(=O)C1CCN(c2nc3ccccc3s2)CC1)c1ccncc1,.,.,.,.
CCOC(=O)C1=C(C)NC2=C(C(=O)CC(C)(C)C2)C1c1cccc(OC)c1O (configuration not stated),1.9,.,.,.
CC1Cc2cc(-c3csc(NC(=O)Cc4cccs4)n3)ccc2N1S(C)(=O)=O (configuration not stated),.,.,.,57.1
O=C(CN1Cc2ccccc2C1=O)NCc1cccs1,.,.,.,.
CN(C)C(=O)c1cc(-c2ccncc2)ccc1NC(=O)C1COc2ccccc2C1 (configuration not stated),.,.,.,.
CCOC(=O)N1CCN(Cc2cc(Cl)c3cccnc3c2O)CC1,.,.,.,76
CCOCCCn1c(-c2ccncc2)n[nH]c1=S,.,.,.,.
COc1ccc(C(=O)N2CCN(c3ccc([N+](=O)[O-])c(NC4CC4)c3)CC2)cc1Br,.,.,.,.
CCCCOc1ccc(C(=O)NC(=S)Nc2ccccn2)cc1,.,.,.,.
SMILES,FBW7 activator,GPR151 activ,MITF primary,TEAD-YAP inh
COc1ccc(-c2noc(CN(Cc3ccccn3)CC3CCCO3)n2)c(OC)c1OC (configuration not stated),.,.,.,39
Cc1cc(C(=O)Nc2ccc3ccccc3c2)oc1C,.,.,.,.
O=c1c2sc(=S)n(-c3ccccc3)c2nc(SCc2nc3ccccc3[nH]2)n1-c1ccccc1,.,.,.,33
COc1cc(Nc2nc(NCCO)c3[nH]cnc3n2)cc(OC)c1OC,.,.,.,.
COc1ccc(O)c(/C=N/NC(=O)/C(=C\c2cccs2)NC(=O)c2ccccc2)c1,.,.,.,58.3
CN(C)c1nc2nonc2nc1Nc1cccc(Cl)c1,.,.,.,75.0
FC(F)(F)C1=Nc2cccc3cccc(c23)N1,.,.,114,.
COc1cc(OC)c(C2Nc3ccccc3-c3cc(C)nn32)cc1OC (configuration not stated),.,.,.,.
Cc1c(C(=O)OCCOC(C)C)[nH]c2c1C(=O)CC(c1ccco1)C2 (configuration not stated),.,.,.,60
COC(=O)c1ccccc1N(Cc1ccccc1)S(=O)(=O)c1ccc(OC)cc1,.,.,.,51
CCOc1ccc2nc(N3CCC(C(=O)O)CC3)sc2c1,.,.,.,58
COc1ccc(NC(=O)CSc2nc3ccccc3c(=O)n2CCN2CCOCC2)c(OC)c1,.,.,.,.
CN(C)c1ccc(C(=C2C=CC(=[N+](C)C)C=C2)c2ccc(N(C)C)cc2)cc1,.,.,92,89
CC(C)Oc1ccccc1/C=C1\SC(N2CCOCC2)=NC1=O,.,.,.,39
